Screens from PubChem BioAssay.
The list is not random: actives were taken first. Their share in the collection is about 18%.
Six1-Eya2 blk – qHTS Assay for Inhibitors of the Six1/Eya2 Interaction; Homeobox protein SIX1 (Homo sapiens) + Protein phosphatase EYA2 (Homo sapiens), …; AlphaScreen GST-Six1/His-Eya2 binding, biochemical; active compounds read low; activity change, % (concentration not given with the values); actives 0.56% (n = 360,000); in the data active = activity change below about -65%; inconclusive = mostly about -30% to -63%
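AlphaScreen with GST-Six1 and His-Eya2 (5X mix: 250 nM and 500 nM), glutathione donor and nickel acceptor beads; buffer 50 mM Tris pH 8.0, 300 mM NaCl, 1 mM TCEP; 1 h at 37 C in the dark.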
IL-1B inflam inh – qHTS for Inhibitors of Inflammasome Signaling: IL-1-beta AlphaLISA Primary Screen. activity change, % at 57.5 µM. AID 743279, 2014. THP-1 LPS/ATP IL-1B secretion, AlphaLISA, 16 h; active compounds read low. actives 4.7% (n = 360,000); in the data active = activity change below about -50%; inconclusive = mostly about -30% to -49%
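Secreted IL-1B measured by AlphaLISA bead assay after 16 h compound exposure of THP-1 cells; compounds (final up to 57.5 uM) added 1 h before LPS (250 ng/mL) and ATP (1.25 mM) stimulation; lower signal means less secretion.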
TDP1 inh – qHTS Assay for Inhibitors of Tyrosyl-DNA Phosphodiesterase (TDP1). Tyrosyl-DNA phosphodiesterase 1 (Homo sapiens), Q9NUW8. AID 485290, 2010. recombinant TDP1, AlphaScreen DNA substrate cleavage. Potency, µM (titrated, usually from 130 µM), without a hit: at the highest dose activity change, negative = inhibition, actives largely listed as inhibitors. actives 0.28% (n = 350,000); note: potency is the fitted concentration of half-maximal effect; nearly all actives have a fitted effect of over 40% in size
Target sequence (Q9NUW8 whole entry, looked up): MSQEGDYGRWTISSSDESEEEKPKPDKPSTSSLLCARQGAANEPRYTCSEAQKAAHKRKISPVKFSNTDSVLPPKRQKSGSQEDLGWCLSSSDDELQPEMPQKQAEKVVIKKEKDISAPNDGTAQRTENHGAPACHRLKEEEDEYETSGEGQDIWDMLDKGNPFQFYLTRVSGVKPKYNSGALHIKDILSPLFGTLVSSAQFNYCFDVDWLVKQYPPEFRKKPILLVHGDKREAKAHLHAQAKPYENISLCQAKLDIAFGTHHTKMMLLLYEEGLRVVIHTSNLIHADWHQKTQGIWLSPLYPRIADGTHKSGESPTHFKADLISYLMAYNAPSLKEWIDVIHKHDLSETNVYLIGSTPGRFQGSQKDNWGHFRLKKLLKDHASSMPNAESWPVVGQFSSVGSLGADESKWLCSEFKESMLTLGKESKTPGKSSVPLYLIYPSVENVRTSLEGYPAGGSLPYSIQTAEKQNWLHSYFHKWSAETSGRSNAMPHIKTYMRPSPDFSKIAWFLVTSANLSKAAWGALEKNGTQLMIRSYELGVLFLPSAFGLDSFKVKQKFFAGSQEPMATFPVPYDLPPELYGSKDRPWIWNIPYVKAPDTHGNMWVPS
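Recombinant E. coli-expressed Tdp1 (1 nM) preincubated with compound 15 min at RT, then 5'-biotin/3'-phosphotyrosine-FITC DNA substrate (15 nM) added for 5 min. AlphaScreen beads (10 ug/ml) added, 10 min RT; tyrosine-FITC cleavage read as signal loss.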
DT40 TDP1 CPT – qHTS for Inhibitors of human tyrosyl-DNA phosphodiesterase 1 (TDP1): qHTS in cells in presence of CPT. chicken DT40 Tdp1-/-;hTDP1 cells + 20 nM CPT, ATP luminescence, 48 h. Potency, µM (doses to about 46.2 µM), for inactives: top-dose activity change, negative = growth inhibition, usual class: inhibitors. actives 12% (n = 420,000). AID 686979, 2013; note: potency is the fitted concentration of half-maximal effect; nearly all actives have a fitted effect of over 55% in size
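Cell growth measured by CellTiter-Glo luminescence after a minimum 48 h, 37 C compound exposure with 20 nM CPT in Tdp1-knockout DT40 cells stably expressing hTDP1, seeded 400/well; qHTS titration format.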
CtBP-E1A inh – qHTS Assay for Inhibitors of the CtBP/E1A Interaction; actives 0.49% (n = 340,000); activity change, % (test concentration not listed); AlphaScreen GST-E1A/His-CtBP binding, 1536-well; active compounds read low; AID 651724, 2012; CtBP / adenovirus E1A interaction (AlphaScreen); in the data active = activity change below about -65%; inconclusive = mostly about -30% to -63%
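Steps: dispense buffer (Tris pH 8.0, NaCl 300 mM, TCEP 1 mM, BSA, Tween 20); add 5X protein mix (GST-E1A, His-CtBP, 125 nM each); pin 23 nL compound; 2 h at 37 °C, dark; add 5X beads (50 ug/mL); 1 h; read.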
TDP1 cell noCPT – qHTS for Inhibitors of human tyrosyl-DNA phosphodiesterase 1 (TDP1): qHTS in cells in absence of CPT; Potency, µM (doses to about 46.2 µM), for inactives: at the highest dose activity change, negative = growth inhibition, hits mostly inhibitors; DT40 Tdp1-/- hTDP1 cells, no CPT, ATP luminescence, 48 h; actives 15% (n = 420,000); note: potency is the fitted concentration of half-maximal effect; nearly all actives have a fitted effect of over 55% in size
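A cellular qHTS used chicken DT40 cells lacking endogenous Tdp1 but carrying stably transfected human TDP1. Compounds were applied without camptothecin, and cell growth kinetics were judged by ATP-dependent luminescence after ≥48 hr.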
Numbers without * were called inactive; i = inactive; ? = inconclusive; · = no result shown; [ ] = another dose, or the depositor's remark. Unless noted, calls come from the whole dose curve; as a rule, active = well fitted curve in the direction sought with a large enough effect; inconclusive = small, poorly fitted or top-dose-only effect, or another doubt; inactive = no such curve, though single readings can be large; an effect the other way counts as inactive or inconclusive. % is set by controls: 0 for no effect and ±100 for the full control effect.

SMILES | Six1-Eya2 blk | IL-1B inflam inh | TDP1 inh | DT40 TDP1 CPT | CtBP-E1A inh | TDP1 cell noCPT
C/C(=N\NC(=O)c1ccn(C)n1)c1ccc(NC(=O)C2CCC2)cc1 | ? | -2.5 | 3.1% | ? | -25.3 | 2.8%
Cc1ccc(Cn2c(=O)n(-c3cc(C)cc(C)c3)c(=O)c3oc4ccccc4c32)cc1 | · | · | 0.0% | ? | · | 23.1µM*
CCn1cc([N+](=O)[O-])c(C(=O)N2CCCC2)n1 | 0.0 | 9.3 | 8.8% | 11.1% | -1.2 | -6.5%
CCCCC[C@H](O)/C=C/C=C\C=C\C=C\[C@@H](O)[C@@H](O)CCCC(=O)O | · | · | 6.1% | -1.7%[0.628 µM] | · | 0.2%[0.628 µM]
COc1ccc(CN2CCCC(C(=O)Nc3cccc(-n4cccn4)c3)C2)cc1 (stereo not given) | -0.9 | ? | 2.6% | ? | 0.8 | ?
CCC(Sc1nnc(C)n2c1cc1occc12)C(=O)Nc1ccccc1OC (stereo not given) | · | · | 7.7% | ? | · | 20.6µM*
COc1cc(/C=N\NC(=O)c2ccc(-c3ccccc3)cc2)cc(Br)c1O | -11.1 | i | -3.1% | ? | -21.7 | ?
COc1ccc(S(=O)(=O)N(C)C[C@H]2Oc3c(NC(=O)C4CCCCC4)cccc3C(=O)N([C@H](C)CO)C[C@@H]2C)cc1 | -16.1 | -21.0 | 1.8% | ? | -0.1 | 23.1µM*
CCOC(=O)N1CCC(N(CCCOC)C(=O)Nc2ccc(CC)cc2)CC1 | 3.0 | 7.1 | 8.0% | 18.4µM* | 14.0 | 13µM*
Cc1nc(SCC(=O)N2CCC(Cc3ccccc3)CC2)[nH]c(=O)c1C | 5.9 | 9.5 | 3.4%[0.505 µM] | 16.4µM* | 2.8 | 23.1µM*
CC(=O)c1cccc(CN2CCCC(C(=O)Nc3ccc(-c4ccco4)cc3)C2)c1 (stereo not given) | -14.4 | -18.4 | 8.8% | 14.6µM* | -9.3 | ?
CC(=O)Nc1ccc(C(=O)Nc2nc(-c3ccccn3)cs2)cc1 | -81.4* | -2.2 | 7.7% | 16.4µM* | -90.9* | 14.6µM*
Cc1cc(SCC(=O)NN=C2CCN(C(C)C)CC2)c(C)cc1Br | 5.7 | 1.6 | 1.1% | -27.4% | 9.5 | -25.8%
Cc1cccc(C(=O)Nc2nnc(S(=O)(=O)N(C)Cc3ccccc3)s2)c1 | · | · | -1.3% | ? | · | ?
CN(C(=O)/C(N=Nc1cccc(C(F)(F)F)c1)=C(\O)C(F)(F)F)c1ccccc1 | 3.3 | 27.7 | 0.0% | -25.5% | -2.8 | -10.1%
O=C1CC(N2CCOCC2)=NN1c1ccc([N+](=O)[O-])cc1 | 26.9 | -16.3 | · | ? | 0.0 | 25.9µM*
COc1ccc(N2C(=O)CC(Sc3nnc(-c4ccccc4F)n3C)C2=O)cc1 (stereo not given) | 3.7 | 18.2 | -7.5% | 4.11µM* | 1.5 | 5.17µM*
CCCN(CC(=O)Nc1ccccc1C)C(=O)c1ccc(C)c(S(=O)(=O)N2CCCCC2)c1 | 0.0 | -17.5 | -1.9% | -13.6% | 0.0 | -28.9%
Clc1cccc(Cc2c(C3CCCCC3)nc3ccc(Br)cn23)c1 | -1.9 | 20.2 | · | 23.1µM* | 0.4 | ?
Cc1cc(Cl)ccc1NC(=S)NCc1ccccc1Cl | -10.0 | -5.5 | 0.0% | ? | 3.2 | 25.9µM*
Cc1ccc(S(=O)(=O)N2CCCCC2)cc1C(=O)NCCc1ccccc1 | 18.9 | -13.4 | 3.7% | -6.6% | -1.0 | ?
Cc1cc(C(=O)COC(=O)C2=NNC(=O)CC2)c(C)n1-c1ccc(OC(F)F)cc1 | -6.6 | -2.9 | 10.1% | ? | -1.2 | ?
Oc1ccccc1/C=N/Nc1nc2ccccc2o1 | -71.6* | 48.9 | 2.4% | 3.26µM* | -77.1* | 2.91µM*
C=C(NC(=O)C(=C)NC(=O)c1csc(C2=N[C@@H]3c4csc(n4)[C@@H]4NC(=O)c5csc(n5)[C@@H]([C@](C)(O)[C@H](C)O)NC(=O)[C@@H]5CSC(=N5)/C(=C/C)NC(=O)[C@@H]([C@H](C)O)NC(=O)c5csc(n5)[C@]3(CC2)NC(=O)[C@@H](C)NC(=O)C(=C)NC(=O)[C@@H](C)NC(=O)[C@@H]([C@@H](C)CC)N[C@H]2C=Cc3c([C@H](C)O)cc(nc3[C@@H]2O)C(=O)O[C@H]4C)n1)C(N)=O | · | · | 12.8%[21 µM] | · | · | ·
COC(=O)CCC(=O)OC | 9.5 | 3.6 | 0.7% | -2.0% | -21.3 | -9.9%
SMILES | Six1-Eya2 blk | IL-1B inflam inh | TDP1 inh | DT40 TDP1 CPT | CtBP-E1A inh | TDP1 cell noCPT
CCOC(=O)N1CCC(NC(=O)c2ccc3c(c2)N=C(C)c2ccccc2S3)CC1 | -0.9 | 21.9 | 3.6% | ? | -0.4 | ?
CC1=C([N+](=O)[O-])C(c2ccc(Cl)cc2)NC(=O)N1C (stereo not given) | 1.2 | 34.1 | · | 6.51µM* | 6.0 | 5.8µM*
CC(C)N(C(=O)[C@H]1C[C@H](CC(=O)NCc2ccco2)C(=O)N2CCc3c([nH]c4cc(-c5ccco5)ccc34)[C@]12C)C(C)C | -21.5 | ? | 4.9%[56.1 µM] | ? | -23.3 | ?
Cc1c(C(=O)N/N=C/c2ccc(-c3ccccc3[N+](=O)[O-])o2)sc(N)c1C#N | ? | 52.2 | · | 16.4µM* | -0.3 | 13µM*
COc1ccc(C(=O)Nc2ccc(C(=O)N3CCC(C)CC3)cc2)cc1OC | 8.6 | -8.4 | 3.2% | 7.1% | 16.0 | -6.6%
Cc1cccc(N(CC(=O)NCCSc2nc3ccccc3s2)S(=O)(=O)c2ccccc2)c1 | · | · | 1.4% | · | · | ·
CCOC(=O)N1CCN(c2ncnc3c2[nH]c2ccc(OC)cc23)CC1 | -12.5 | -0.4 | 3.9% | ? | -13.1 | 23.1µM*
Cc1ccc2nc(SCC(=O)NC3CCCCC3)nc(=O)n2c1 | 2.5 | 5.1 | · | -8.1% | -1.1 | 14.2%
Cc1nc2sccn2c1CN1Cc2ccccc2OC(c2ccccc2F)C1 (stereo not given) | · | · | · | 6.2%[9.04 µM] | · | 18.4µM*
CCCC(=NC(C)CC)C1=C(O)CC(c2ccccc2)CC1=O (stereo not given) | -7.1 | -66.8* | 1.0% | ? | 0.3 | ?
CN(C)C1=NCCN1CCC1CCCCC1 | 8.7 | -2.5 | -5.0% | 11.6µM* | 1.9 | ?
CC(C)CCn1c(O)c(N=NC(=O)Cn2ccc(C(F)(F)F)n2)c2ccccc21 | -6.0 | 6.1 | 5.8% | 20.6µM* | -8.4 | 23.1µM*
